PubChem BioAssay (NCATS)
Inconclusive results are not listed. Activity calls are given as the source filed them. Unless noted, calls follow the shape of the dose curve; as a rule, active = well fitted curve in the direction sought with a large enough effect; inconclusive = small, poorly fitted or top-dose-only effect, or another doubt; inactive = no such curve, though single readings can be large; an effect the other way counts as inactive or inconclusive.

Tests used:
[1] = target: Lysosomal acid glucosylceramidase (Homo sapiens) (UniProt P04062); test: Glucocerebrosidase-p2 (AID 348; in the data active = potency below about 10 µM; also: potency is read from the fitted curve at half-maximal effect); details: purified GBA, blue fluorogenic substrate, 40 min
Lysosomal acid glucosylceramidase (Homo sapiens), sequence (P04062 whole entry, looked up): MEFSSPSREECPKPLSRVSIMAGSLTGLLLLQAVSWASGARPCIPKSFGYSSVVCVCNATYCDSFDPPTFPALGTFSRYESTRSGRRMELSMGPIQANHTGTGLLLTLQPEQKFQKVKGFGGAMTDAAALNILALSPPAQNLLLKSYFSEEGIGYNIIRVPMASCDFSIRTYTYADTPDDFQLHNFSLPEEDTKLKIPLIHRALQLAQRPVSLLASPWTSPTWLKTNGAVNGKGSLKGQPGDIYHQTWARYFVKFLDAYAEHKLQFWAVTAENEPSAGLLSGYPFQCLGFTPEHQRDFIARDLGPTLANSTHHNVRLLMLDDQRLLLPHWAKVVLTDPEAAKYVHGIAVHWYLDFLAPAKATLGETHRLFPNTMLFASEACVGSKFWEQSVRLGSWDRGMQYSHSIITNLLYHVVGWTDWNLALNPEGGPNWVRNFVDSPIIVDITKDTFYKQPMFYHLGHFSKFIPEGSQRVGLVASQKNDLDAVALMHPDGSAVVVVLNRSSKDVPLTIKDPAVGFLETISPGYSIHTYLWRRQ
Outline: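 Compounds titrated from 0.6 nM upwards against 0.2 nM enzyme in pH 5.9 citric acid/KH2PO4, taurocholate, tween-20; blue fluorogenic substrate 80 uM, 40 min room temperature, stopped and read Ex 365/Em 440 for AC50.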

[2] = AP1 Signaling Pathway (AID 357; active = well fitted curve in either direction with a large enough effect, not every such curve was filed as active;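 also: ME-180 reporter cells stimulated with EGF at its EC50 level; % is scaled to controls: 0 for no effect and ±100 for the full control effect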); details: ME-180 AP-1-bla reporter, EGF-induced, beta-lactamase ratio, 5 h; at 7.69 µM (top of the series) unless noted
Outline: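 Modulation of EGF-driven AP-1 transcription was assessed with a beta-lactamase reporter in ME-180 cells. Compound and EC50 EGF were co-incubated 5 hours at 37 °C before 2.5-hour CCF4 loading at room temperature and dual-emission reading.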

[3] = target: Cytochrome P450 1A2 (Homo sapiens) (UniProt P05177); test: p450-cyp1a2 (AID 410; calls by dose curve; also: potency is read from the fitted curve at half-maximal effect); details: recombinant CYP1A2, luciferin-ME demethylation, luminescence; series mostly up to 57 µM
Cytochrome P450 1A2 (Homo sapiens), sequence (P05177 whole entry, looked up): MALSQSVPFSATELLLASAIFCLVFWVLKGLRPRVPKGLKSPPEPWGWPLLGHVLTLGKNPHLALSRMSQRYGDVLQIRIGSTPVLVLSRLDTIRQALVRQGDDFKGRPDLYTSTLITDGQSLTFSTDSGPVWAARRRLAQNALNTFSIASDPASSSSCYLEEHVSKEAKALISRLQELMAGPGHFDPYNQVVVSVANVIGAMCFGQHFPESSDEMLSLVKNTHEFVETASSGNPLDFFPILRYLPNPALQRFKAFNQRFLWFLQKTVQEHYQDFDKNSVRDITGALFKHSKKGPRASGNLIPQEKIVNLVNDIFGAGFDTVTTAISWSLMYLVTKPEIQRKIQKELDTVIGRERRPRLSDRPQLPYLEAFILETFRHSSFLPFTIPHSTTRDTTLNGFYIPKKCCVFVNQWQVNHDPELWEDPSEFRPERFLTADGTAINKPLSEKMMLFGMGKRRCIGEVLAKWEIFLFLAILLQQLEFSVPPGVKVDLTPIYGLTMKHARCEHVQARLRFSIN
Outline: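 Human CYP1A2 (20nM) demethylated Luciferin-ME at its Km (100uM) in 100mM KPO4. After 10 min compound preincubation, NADPH regeneration ran the reaction 60 min at room temperature. Luciferin was read by luminescence, normalized to 57 uM furafylline.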

[4] = NFAT Signaling Pathway (AID 444; active = well fitted curve in either direction with a large enough effect, not every such curve was filed as active;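 also: carbachol stimulus at about its EC50 of 1 µM final; % is scaled to controls: 0 for no effect and ±100 for the full control effect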); details: Jurkat NFAT-bla M1, carbachol, beta-lactamase ratio, 5 h; at 7.69 µM (top of the series) unless noted
Outline: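 Jurkat cells with NFAT-driven β-lactamase reporter and co-expressed M1 receptor, stimulated with carbachol (final 1 uM, ~EC50), compound titration, 5 h at 37 °C. CCF4 loaded 1 h at RT; 460/530 nm ratio gave %activity and AC50.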

[5] = Stat Signaling Pathway (AID 446; active = well fitted curve in either direction with a large enough effect, not every such curve was filed as active;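 also: ME-180 cervical cancer cells given 40 pM IL-6 alongside compound; SIE-controlled beta-lactamase reporter measured as 460/530 nm FRET emission ratio; % is scaled to controls: 0 for no effect and ±100 for the full control effect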); details: ME-180 SIE beta-lactamase reporter, IL-6 stimulated, 5 h; at 7.69 µM (top of the series) unless noted
Outline: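 ME-180 SIE-bla cells; overnight plating; cpd + IL-6 40 pM, 5 h, 37 C; LiveBLAzer 2.5 h RT; 460/530 nm emission ratio. Normalized to 300 pM IL-6 and 125 nM JAK inhibitor controls.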

[6] = target: Glucocorticoid receptor (Homo sapiens) (UniProt P04150); test: GR-GFP Redistribution (AID 450;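 active = compounds whose dose series gives a full or clear partial fitted curve of increased nuclear translocation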; also: potency is read from the fitted curve at half-maximal effect); details: U2OS GR-GFP nuclear translocation, laser cytometry, 2 h
Glucocorticoid receptor (Homo sapiens), sequence (P04150 whole entry, looked up, the tested form may be a part): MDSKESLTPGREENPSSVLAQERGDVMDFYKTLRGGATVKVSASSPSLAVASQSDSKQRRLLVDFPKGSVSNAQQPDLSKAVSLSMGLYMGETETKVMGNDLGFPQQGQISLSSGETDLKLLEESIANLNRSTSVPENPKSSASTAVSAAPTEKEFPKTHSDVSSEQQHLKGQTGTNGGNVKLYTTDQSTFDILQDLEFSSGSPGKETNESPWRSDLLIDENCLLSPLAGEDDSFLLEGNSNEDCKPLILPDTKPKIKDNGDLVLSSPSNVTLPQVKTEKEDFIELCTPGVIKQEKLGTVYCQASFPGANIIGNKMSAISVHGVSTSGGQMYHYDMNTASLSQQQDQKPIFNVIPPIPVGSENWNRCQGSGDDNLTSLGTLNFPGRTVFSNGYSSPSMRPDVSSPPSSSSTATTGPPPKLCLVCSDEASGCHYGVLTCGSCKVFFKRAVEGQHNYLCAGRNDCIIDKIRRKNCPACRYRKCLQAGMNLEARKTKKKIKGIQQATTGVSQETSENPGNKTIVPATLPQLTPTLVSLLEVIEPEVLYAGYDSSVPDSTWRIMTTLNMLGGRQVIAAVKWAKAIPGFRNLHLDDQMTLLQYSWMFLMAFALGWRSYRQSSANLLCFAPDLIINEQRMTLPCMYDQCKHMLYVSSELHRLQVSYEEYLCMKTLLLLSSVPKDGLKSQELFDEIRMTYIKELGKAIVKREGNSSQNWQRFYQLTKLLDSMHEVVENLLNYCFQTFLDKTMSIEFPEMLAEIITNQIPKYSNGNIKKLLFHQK

[7] = target: Glucocorticoid receptor (Homo sapiens) (UniProt P04150); test: GR-EFC Redistribution (AID 451; calls by dose curve; also: potency is read from the fitted curve at half-maximal effect); details: CHO-K1 GR-EFC translocation, beta-gal luminescence, 2 h
Outline: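 CHO-K1 cells expressing nuclear EA and GR-ED fragments of b-gal; compounds titrated up to 46 uM final, 2 h at 37 C. GR nuclear translocation read as complemented b-gal luminescence after 1 h RT detection.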

[8] = target: Mitogen-activated protein kinase 10 (Mus musculus) (UniProt Q61831); test: JNK3 AlphaScreen Assay (AID 530; active = well fitted curve in either direction with a large enough effect, not every such curve was filed as active;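 also: kinase came from lysate of stimulated human HepG2 cells; signal reports phosphorylation of biotinylated GST-cJun 1-79 at Ser73 with 10 µM ATP; % is scaled to controls: 0 for no effect and ±100 for the full control effect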); details: JNK3 lysate, c-Jun phosphorylation; series mostly up to 57.1 µM
Outline: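 qHTS format: compounds tested as titrations against IL-1beta/TNF-alpha-activated HepG2 lysate JNK3 with biotin-GST-cJun substrate and 10 uM ATP at room temperature. Loss of anti-phospho-cJun AlphaScreen signal indicates inhibition.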

[9] = target: 3',5'-cyclic-AMP phosphodiesterase 4B (Homo sapiens) (UniProt Q07343); test: qHTS Assay for Inhibitors of PDE-IV (AID 607; active = well fitted activation curve with a large enough effect in the main read-out, with a control signal flat, not every such curve was filed as active; also: % of control where 0% means no effect); details: HEK293 ACTOne CNG channel cells, membrane potential fluorescence; series mostly up to 22.9 µM
3',5'-cyclic-AMP phosphodiesterase 4B (Homo sapiens), sequence (Q07343 whole entry, looked up): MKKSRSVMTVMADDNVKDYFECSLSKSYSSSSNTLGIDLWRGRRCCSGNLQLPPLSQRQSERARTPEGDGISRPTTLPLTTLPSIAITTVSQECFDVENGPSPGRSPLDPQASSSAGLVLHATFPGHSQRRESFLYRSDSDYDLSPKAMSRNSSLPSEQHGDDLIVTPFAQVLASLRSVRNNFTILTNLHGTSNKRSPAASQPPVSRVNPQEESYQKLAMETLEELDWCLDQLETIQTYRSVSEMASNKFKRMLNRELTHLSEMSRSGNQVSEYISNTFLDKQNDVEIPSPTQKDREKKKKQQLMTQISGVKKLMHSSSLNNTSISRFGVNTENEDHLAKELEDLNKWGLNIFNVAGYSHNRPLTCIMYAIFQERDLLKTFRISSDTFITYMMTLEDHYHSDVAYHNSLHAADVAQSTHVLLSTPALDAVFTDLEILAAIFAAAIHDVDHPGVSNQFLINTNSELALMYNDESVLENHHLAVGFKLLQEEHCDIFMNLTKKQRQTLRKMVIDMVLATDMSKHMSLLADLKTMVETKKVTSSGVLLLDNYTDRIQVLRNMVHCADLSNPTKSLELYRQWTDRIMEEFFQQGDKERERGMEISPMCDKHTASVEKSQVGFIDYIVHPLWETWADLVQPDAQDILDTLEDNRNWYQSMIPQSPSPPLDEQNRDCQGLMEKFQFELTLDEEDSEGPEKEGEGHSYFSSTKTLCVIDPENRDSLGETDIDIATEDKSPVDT
Outline: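 ACTOne HEK293 cells carry a modified cAMP-gated CNG channel and express endogenous PDE4; plated 1000 cells/well, compounds up to 22.9 uM final. Membrane-potential dye fluorescence (ex 535/em 590) was read; parental cells received 10 uM forskolin + 100 uM RO 20-1724.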

[10] = target: Cytochrome P450 2C9 (Homo sapiens) (UniProt P11712); test: qHTS Assay for Inhibitors and Substrates of Cytochrome P450 2C9 (AID 883); details: recombinant CYP2C9, luciferin-H luminescence, 60 min; series mostly up to 57.1 µM; also: % is scaled to controls: 0 for no effect and ±100 for the full control effect; nearly all actives have a fitted effect of over 60% in size
Cytochrome P450 2C9 (Homo sapiens), sequence (P11712 whole entry, looked up): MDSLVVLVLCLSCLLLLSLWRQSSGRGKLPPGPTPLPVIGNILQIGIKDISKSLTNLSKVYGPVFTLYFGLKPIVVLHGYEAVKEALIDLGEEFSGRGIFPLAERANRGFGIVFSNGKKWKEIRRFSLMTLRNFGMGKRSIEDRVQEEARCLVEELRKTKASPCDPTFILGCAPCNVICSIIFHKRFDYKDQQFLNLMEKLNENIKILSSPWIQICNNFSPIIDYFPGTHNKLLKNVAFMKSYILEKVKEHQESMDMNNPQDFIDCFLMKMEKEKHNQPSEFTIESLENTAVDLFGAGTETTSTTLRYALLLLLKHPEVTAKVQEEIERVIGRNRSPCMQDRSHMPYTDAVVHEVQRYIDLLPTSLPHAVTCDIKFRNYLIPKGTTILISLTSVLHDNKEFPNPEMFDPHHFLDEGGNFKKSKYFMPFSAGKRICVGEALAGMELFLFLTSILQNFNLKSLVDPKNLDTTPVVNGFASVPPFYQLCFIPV
Outline: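 10nM CYP2C9 + 100uM Luciferin-H (=KM), 25mM KPO4; cpd 10 min 37C; NADPH regen, 60 min 37C; stop/detect with P450 Glo-Buffer 20 min; luminescence. Norm. to 57uM sulphaphenazole as full inhibition.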

[11] = target: Cytochrome P450 3A4 (Homo sapiens) (UniProt P08684); test: qHTS Assay for Inhibitors and Substrates of Cytochrome P450 3A4 (AID 884); details: recombinant CYP3A4, Luciferin-PPXE luminescence; series mostly up to 57.1 µM; also: potency is read from the fitted curve at half-maximal effect; nearly all actives have a fitted effect of over 50% in size
Cytochrome P450 3A4 (Homo sapiens), sequence (P08684 whole entry, looked up): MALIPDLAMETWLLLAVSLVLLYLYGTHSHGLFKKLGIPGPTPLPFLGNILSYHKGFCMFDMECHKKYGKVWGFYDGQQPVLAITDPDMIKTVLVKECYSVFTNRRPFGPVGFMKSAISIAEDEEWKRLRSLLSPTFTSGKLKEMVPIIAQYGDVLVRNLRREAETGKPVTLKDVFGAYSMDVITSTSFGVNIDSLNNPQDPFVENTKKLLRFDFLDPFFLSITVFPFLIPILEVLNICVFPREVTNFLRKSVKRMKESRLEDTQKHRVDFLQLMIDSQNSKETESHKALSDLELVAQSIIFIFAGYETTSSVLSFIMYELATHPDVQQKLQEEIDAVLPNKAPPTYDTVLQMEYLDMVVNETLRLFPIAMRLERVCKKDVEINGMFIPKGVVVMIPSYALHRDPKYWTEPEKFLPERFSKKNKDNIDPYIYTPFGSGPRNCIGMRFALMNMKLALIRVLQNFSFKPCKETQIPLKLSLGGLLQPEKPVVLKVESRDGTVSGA
Outline: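 20 nM human CYP3A4 with 25 uM Luciferin-PPXE (at KM) in 200 mM KPO4, preincubated 10 min with compound; NADPH regeneration started a 60 min RT reaction. Luciferin detected by luminescence, normalized to 57 uM ketoconazole as full inhibition.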

[12] = target: Cytochrome P450 3A4 (Homo sapiens) (UniProt P08684); test: qHTS Assay for Activators of Cytochrome P450 3A4 (AID 885); details: recombinant CYP3A4, Luciferin-PPXE luminescence, 60 min; series mostly up to 57.1 µM; also: nearly all actives have a fitted effect of over 65% in size
Outline: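 20nM CYP3A4 + 25uM Luciferin-PPXE (=KM), 200mM KPO4; cpd 10 min RT; NADPH regen, 60 min RT; stop w/ detection buffer, 20 min; luminescence. Normalized to 57 uM ketoconazole.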

[13] = target: Dual specificity protein kinase CLK4 (Homo sapiens) (UniProt Q9HAZ1); test: qHTS Assay for Inhibitors of CDC-like Kinase 4 (Kinase-Glo Assay) (AID 1770); details: recombinant Clk4, Kinase-Glo ATP depletion luminescence; series mostly up to 66.7 µM; also: nearly all actives have a fitted effect of over 65% in size; also: potency is read from the fitted curve at half-maximal effect
Dual specificity protein kinase CLK4 (Homo sapiens), sequence (Q9HAZ1 whole entry, looked up): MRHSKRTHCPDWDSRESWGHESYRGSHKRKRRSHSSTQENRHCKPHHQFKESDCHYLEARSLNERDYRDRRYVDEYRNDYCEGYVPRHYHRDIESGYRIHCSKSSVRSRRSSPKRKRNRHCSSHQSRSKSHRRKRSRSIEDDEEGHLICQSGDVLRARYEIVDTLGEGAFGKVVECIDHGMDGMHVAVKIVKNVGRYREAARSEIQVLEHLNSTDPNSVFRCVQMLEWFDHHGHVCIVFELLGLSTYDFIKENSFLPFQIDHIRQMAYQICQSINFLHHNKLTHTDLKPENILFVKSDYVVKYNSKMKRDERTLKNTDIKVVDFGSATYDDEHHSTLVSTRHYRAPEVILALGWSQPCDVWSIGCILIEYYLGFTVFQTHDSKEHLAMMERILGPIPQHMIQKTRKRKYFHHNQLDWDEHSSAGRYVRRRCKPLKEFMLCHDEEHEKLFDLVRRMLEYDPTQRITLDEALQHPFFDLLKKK
Outline: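 25 nM Clk4 with 100 uM RS repeat peptide and 1 uM ATP (final) in Tris pH7.5, 10 mM MgCl2, 4.5 h at room temperature. Remaining ATP measured by Kinase-Glo luciferase luminescence.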

[14] = target: Dual specificity protein kinase CLK4 (Homo sapiens) (UniProt Q9HAZ1); test: qHTS Assay for Inhibitors of CDC-like Kinase 4 (ADP-Glo Assay) (AID 1771); details: recombinant CLK4, ADP-Glo luminescence; series mostly up to 80 µM; also: nearly all actives have a fitted effect of over 70% in size; also: potency is read from the fitted curve at half-maximal effect
Outline: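 Clk4 (25 nM) was incubated 1 hr at room temperature with 100 uM RS repeat peptide and 1 uM ATP in buffer with 2 mM MgCl2, 0.5 mM EGTA, 2.5 mM DTT. ADP formed was quantified by ADP-Glo luminescence.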

[15] = target: Ubiquitin carboxyl-terminal hydrolase 1 (Homo sapiens) (UniProt O94782); test: Inhibitors of USP1/UAF1: Pilot qHTS (AID 504865); details: purified USP1/UAF1, Ub-rhodamine cleavage fluorescence; series mostly up to 54.9 µM; also: nearly all actives have a fitted effect of over 35% in size; also: potency is read from the fitted curve at half-maximal effect
Ubiquitin carboxyl-terminal hydrolase 1 (Homo sapiens), sequence (O94782 whole entry, looked up): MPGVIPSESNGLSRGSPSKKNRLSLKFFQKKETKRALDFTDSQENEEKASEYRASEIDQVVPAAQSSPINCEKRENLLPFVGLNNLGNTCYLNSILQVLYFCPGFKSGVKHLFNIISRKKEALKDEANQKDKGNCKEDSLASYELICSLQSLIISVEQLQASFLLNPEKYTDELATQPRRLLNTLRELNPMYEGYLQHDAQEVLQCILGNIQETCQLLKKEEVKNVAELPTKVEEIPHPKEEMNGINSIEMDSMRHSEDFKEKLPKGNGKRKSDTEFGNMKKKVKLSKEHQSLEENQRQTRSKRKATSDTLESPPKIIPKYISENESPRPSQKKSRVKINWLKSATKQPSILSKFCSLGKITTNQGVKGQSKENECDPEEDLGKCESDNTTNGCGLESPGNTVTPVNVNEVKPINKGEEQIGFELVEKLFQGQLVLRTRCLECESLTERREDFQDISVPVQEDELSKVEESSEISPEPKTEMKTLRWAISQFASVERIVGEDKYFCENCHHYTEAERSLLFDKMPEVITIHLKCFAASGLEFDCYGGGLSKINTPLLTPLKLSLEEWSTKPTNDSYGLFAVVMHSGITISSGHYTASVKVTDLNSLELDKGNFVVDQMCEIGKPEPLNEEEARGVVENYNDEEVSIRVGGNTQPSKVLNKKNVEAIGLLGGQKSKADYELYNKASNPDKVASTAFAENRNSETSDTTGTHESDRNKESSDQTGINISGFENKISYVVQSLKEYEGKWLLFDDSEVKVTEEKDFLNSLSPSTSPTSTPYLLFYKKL
Outline: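 USP1/UAF1 complex at 1 nM preincubated 15 min at room temperature with compound, then Ub-Rho substrate added at 150 nM final. Fluorescence (480/540 nm) read kinetically in 50 mM HEPES pH 7.8, 0.5 mM EDTA, 1 mM TCEP, 0.1 mg/ml BSA, 0.01% Tween-20.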

[16] = Primary qHTS for small molecule stabilizers of the endoplasmic reticulum resident proteome: Secreted ER Calcium Modulated Protein (SERCaMP) assay (AID 1508630); details: SH-SY5Y GLuc-SERCaMP (Gaussia luciferase released on ER calcium loss) secretion, thapsigargin, luminescence; series mostly up to 38.4 µM; also: % is scaled to controls: 0 for no effect and ±100 for the full control effect
Outline: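 GLuc-SERCaMP-expressing SH-SY5Y cells, pretreated 16 h with compound, are challenged with thapsigargin to empty ER calcium stores; after 4 h, coelenterazine is added directly to the medium and luminescence is imaged.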

[17] = target: Dual specificity protein kinase CLK4 (Homo sapiens) (UniProt Q9HAZ1); test: qHTS Assay for Inhibitors of CDC-like Kinase 4 (ADP-FP Assay) (AID 1795); details: Transcreener ADP fluorescence polarization; series mostly up to 50 µM; also: nearly all actives have a fitted effect of over 60% in size; also: potency is read from the fitted curve at half-maximal effect
Outline: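 Recombinant Clk4 (6.25 nM) phosphorylated 100 uM RS repeat peptide with 1 uM ATP in 25 mM Tris pH 7.5, 10 mM MgCl2, 0.5 mM EGTA, 2.5 mM DTT, 0.01% Triton X-100 for 1 h. ADP was detected by Transcreener ADP2 competitive fluorescence polarization after 30 min at room temperature.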

[18] = qHTS Assay for Identification of Small Molecule Agonists for Hypoxia Response Element Signaling Pathway (AID 914; active = well fitted activation curve with a large enough effect in the signal ratio, with a control signal flat, not every such curve was filed as active; the % refers to the signal ratio; also: % of control where 0% means no effect); details: ME-180 (cervical carcinoma) HRE-bla reporter, beta-lactamase ratio, CoCl2, 17 h; activation: active compounds read high
Outline: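 In Opti-MEM containing 0.5% dialyzed FBS and 10 mM HEPES, ME-180 HRE-bla cells received a compound titration and EC50 CoCl2. They were incubated 17 hours, then CCF4-loaded 2.5 hours at room temperature before ratio reading.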

[19] = target: Cytochrome P450 2D6 (Homo sapiens) (UniProt P10635); test: qHTS Assay for Inhibitors and Substrates of Cytochrome P450 2D6 (AID 891); details: recombinant CYP2D6, luciferin-ME EGE luminescence; series mostly up to 57.1 µM; also: potency is read from the fitted curve at half-maximal effect; nearly all actives have a fitted effect of over 60% in size
Outline: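 Human CYP2D6 (5 nM) with 30 uM Luciferin-ME EGE (at Km) in 100 mM KPO4, compound preincubated 10 min, then NADPH regeneration system for 60 min at room temperature. Luciferin read by luminescence; normalized to 1.43 uM quinidine.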

[20] = target: Cytochrome P450 2C19 (Homo sapiens) (UniProt P33261); test: qHTS Assay for Inhibitors and Substrates of Cytochrome P450 2C19 (AID 899); details: recombinant CYP2C19, luciferin-H EGE luminescence; series mostly up to 57.1 µM; also: potency is read from the fitted curve at half-maximal effect; nearly all actives have a fitted effect of over 60% in size
Outline: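 Luminescent read-out of luciferin formed from Luciferin-H EGE (10uM, equal to KM). Enzyme 5nM in 50mM KPO4; compound added, 10 min at 37C, then NADPH regenerating system for 60 min at 37C. Full inhibition defined by 57uM ketoconazole.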

CN(C)c1nc(-c2cccnc2)nc2ccccc12
inactive: Potency [1] > 11.4 µM | activity change, negative = inhibition [2] 12.7% | activity change, negative = inhibition [4] -1.56% | activity, negative = inhibition [5] -4.72% | Potency [6] > 46 µM | Potency [7] > 46 µM | Potency [8] | Potency [9] | activity change, negative = inhibition [10] 81% [at 2.29 µM] | Potency [12] | Potency [15] | outcome [16]
active: Potency [3] 0.126 µM | Potency [11] 7.94 µM | Potency [13] 28.2 µM | Potency [14] 25.1 µM

c1cncc(-c2cc(NCc3cccs3)ncn2)c1
inactive: Potency [1] > 11.4 µM | activity change, negative = inhibition [2] 19% | activity change, negative = inhibition [4] 11.4% | activity, negative = inhibition [5] 7.74% | Potency [6] > 46 µM | Potency [7] > 46 µM | Potency [8] | Potency [9] | Potency [12] | Potency [15] | outcome [16]
active: Potency [3] 1 µM | Potency [11] 2.51 µM | Potency [13] 25.1 µM | Potency [14] 28.2 µM

CNc1nc(-c2cccc(NS(C)(=O)=O)c2)nc2ccccc12
inactive: Potency [1] > 11.4 µM | activity change, negative = inhibition [2] -8.82% | activity change, negative = inhibition [4] 6.53% | activity, negative = inhibition [5] -10.2% | Potency [6] > 46 µM | Potency [7] > 46 µM | Potency [8] | Potency [9] | Potency [12] | Potency [15] | outcome [16]
active: Potency [3] 0.398 µM | Potency [13] 14.1 µM | Potency [14] 22.4 µM

COc1ccc(CNc2ncncc2-c2ccc(C(=O)N(C)C)cc2)c(OC)c1
inactive: activity change, negative = inhibition [2] -28.8% | activity change, negative = inhibition [4] 18.9% | activity, negative = inhibition [5] -21% | Potency [6] > 46 µM | Potency [7] > 46 µM | Potency [8] | Potency [12] | Potency [13] | Potency [14] | Potency [17] | Potency [15] | outcome [16]
active: Potency [3] 15.8 µM | Potency [11] 0.501 µM

Cc1cccc(CNc2ccnc(-c3ccccc3C(F)(F)F)n2)c1
active: Potency [3] 6.31 µM | Potency [15] 3.98 µM
inactive: activity change, negative = inhibition [2] -10.1% | activity change, negative = inhibition [4] 1.23% | activity, negative = inhibition [5] 5.48% | Potency [6] > 46 µM | Potency [7] > 46 µM | Potency [8] | Potency [12] | activation [18] -2.48% | Potency [13] | Potency [14] | Potency [17] | outcome [16]

COc1cccc(-c2nccc(N(C)Cc3ccco3)n2)c1
active: Potency [3] 0.631 µM | Potency [19] 1.26 µM | Potency [20] 5.01 µM | Potency [13] 8.91 µM | Potency [14] 8.91 µM | Potency [17] 7.94 µM
inactive: activity change, negative = inhibition [2] -11.4% | activity change, negative = inhibition [4] -1.32% | activity, negative = inhibition [5] -2.39% | Potency [6] > 46 µM | Potency [7] > 46 µM | Potency [8] | Potency [9] | Potency [12] | activation [18] -11.6% | outcome [16]
